# Screening data (PubChem BioAssay)
# GPT2 inh: inhibitors of human GPT2 alanine aminotransferase. Recombinant GPT2, coupled pyruvate oxidase/HRP Amplex Red fluorescence. actives 0.25% (n = 100,000). Potency, µM (highest dose often 57.7 µM), inactives show top-dose activity change, negative = inhibition, actives largely listed as inhibitors. Q8TD30; note: potency is the fitted concentration of half-maximal effect; % is set by controls: 0 for no effect and ±100 for the full control effect; nearly all actives have a fitted effect of over 60% in size
#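 Fluorescence read-out: pyruvate from GPT2 turnover coupled to pyruvate oxidase, HRP and Amplex Red (0.2mM ThPP, 0.2U/mL PO and HRP, 50uM Amplex final). Substrates 250uM a-KG, 2mM L-alanine; enzyme 10ng/uL; 30 min RT.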
# HEK293 viab: reduces viability of HEK-293 SNCA reporter cells | HEK-293-SNCA-luc viability, GF-AFC fluorescence, 24 h | actives 0.12% (n = 150,000) | Potency, µM (series often up to 57.1 µM), for inactives: at the highest dose activity change, negative = cytotoxicity, hits mostly cytotoxic;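 note: potency is the fitted concentration of half-maximal effect; 0% = DMSO-treated cells and -100% = medium-only wells without cells; nearly all actives have a fitted effect of over 30% in size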
#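 Cytotoxicity counterscreen: after 24 h compound treatment of genome-edited SNCA-luciferase HEK-293 cells, live-cell protease substrate GF-AFC read by fluorescence after 30 min; activity scaled between DMSO (0%) and medium-only (-100%), curves Hill-fitted.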
# SNCA expr inhib: inhibitors of alpha-synuclein (SNCA) gene expression; HEK-293 SNCA-luciferase knock-in, luminescence, 24 h; Potency, µM (doses to about 57.2 µM), for the others: top-dose activity change, negative = inhibition, actives largely listed as inhibitors; actives 0.17% (n = 140,000); AID 1671194;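 note: potency is the fitted concentration of half-maximal effect; plate controls were DMSO cells for no effect and cell-free wells for full effect; nearly all actives have a fitted effect of over 45% in size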
# IP6K1 inh: inhibitors of human IP6K1 | Q92551 | IP6K1 kinase, ADP-Glo luminescence, 2 h; stronger effect = lower value | activity change, % (series mostly up to about 58 µM) | actives 0.81% (n = 140,000) | AID 1645851; in the data active = activity change below about -25%; note: % is set by controls: 0 for no effect and ±100 for the full control effect
#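 ADP-Glo luminescence measures ADP made by human IP6K1 during a 2 h RT reaction with ATP/IP6 (mix at 1.3 mM/130 uM); top library doses 57.5 and 19.1 uM final.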
# GPT2 inh cnf: confirmation of human GPT2 inhibitors; shares compounds with GPT2 inh; actives 90% (n = 95); Potency, µM, usual class: inhibitors; AID 1671187; GPT2 enzyme, coupled Amplex Red pyruvate fluorescence
# The depositor's hits bear a star; i = inactive; ? = inconclusive; . = no result shown; [ ] = another dose, or the depositor's remark. In the library only some 1.1% were active in any assay of this set; here they are far more common. Unless noted, calls come from the whole dose curve; as a rule, active = well fitted curve in the direction sought with a large enough effect; inconclusive = small, poorly fitted or top-dose-only effect, or another doubt; inactive = no such curve, though single readings can be large; an effect the other way counts as inactive or inconclusive.
SMILES,GPT2 inh,HEK293 viab,SNCA expr inhib,IP6K1 inh,GPT2 inh cnf
COc1ccc(Nc2cc(C(=O)NCc3cccnc3)c3c(c2)ncn3C)cc1,.,.,.,.,3.1*
O=C(c1nc2sccn2c1-c1cccnc1)N1CCOCC1,i,-10%[87.6 µM],0%[87.6 µM],9,.
Cc1cccc(Cn2c(=O)n(CCCCC(=O)NCc3ccc4c(c3)OCO4)c(=O)c3ccccc32)c1,.,1%,-30%,2,.
CCOC(=O)C1CCN(C(=O)C2CCc3nnc(CNC(=O)NC(C)(C)C)n32)CC1 (stereo unspecified),-3%,-4%,14%,-22,.
NC(=O)N1CCC(CC(=O)N2CCC([C@H]3c4ncc(Br)cc4CCc4cc(Cl)cc(Br)c43)CC2)CC1,i,-19%,?,.,.
C=CC(=O)Nc1cccc(Nc2nc(Nc3ccc(NC4CN(CCF)C4)cc3OC)ncc2C(F)(F)F)c1,8.9µM*,4.7µM*,.,-6,3.1*
